The entries come from a sample that favours hits as a whole.
FECH inh = blocks human mitochondrial ferrochelatase activity. P22830. purified FECH, Ni-mesoporphyrin absorbance 550 nm. calls only at 10 µM (by protocol). actives 3.3% (n = 20,000);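 active = enzyme reaction rate more than 3 SD below the solvent-only control wells on the same plate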;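 also: lower slope than DMSO wells means FECH inhibition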
The depositor's hits bear a star; i = inactive; + = active, no number.

SMILES	FECH inh
CCCOCCN1CCN(c2ncnc3[nH]ccc23)CC1	i
C=C(C)COc1ccc(C(=O)NC(C)Cc2cnccn2)cc1 (configuration not stated)	+
COc1ccc(OC)c(CC(=O)N[C@H]2C[C@H]3CN(C)CCN3C2)c1	i
O=C(CCn1cnc2onc(-c3cc(F)cc(F)c3)c2c1=O)NCCc1ccco1	i
CC(C)c1ccc2c(c1)-c1ccccc1S(=O)(=O)N2CC(=O)N1CC(=O)Nc2ccccc21	i

Bioassay records (PubChem)
